Screening data from PubChem BioAssay.
In the library only some 3.1% were active in any assay of this set; here they are far more common.
Statin myotox sup: suppressors of statin myotoxicity in C2C12 myotubes, primary screen, cell-based, single point, plate reader; C2C12 myotubes + simvastatin, ATP luminescence, 48 h; scaled: DMSO 0, geranylgeraniol control 100; rescue of ATP level, % at 7.49 µM; 330,000 compounds, 0.78% hits;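 active means mean ATP rescue above about 67%, or every replicate alone reaching that limit, limit read from the data, passing the limit was not always enough; inconclusive means no clear call, values can overlap the other calls; inactive means mean under the limit and some replicate under it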;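 further: myotubes were challenged with 10 µM simvastatin during compound exposure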
MITF act: activators of MITF-driven TRPM1 promoter reporter, primary screen, cell-based, SK-MEL-5, luciferase, single point; SK-MEL-5 TRPM1-promoter luciferase, 24 h; % of positive control, neutral wells = 0; activation, % at 12.5 µM; 300,000 compounds, 0.75% hits; AID 588334, 2011;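 active means mean activation of at least 80% with every replicate also reaching 80%; inconclusive means mean reaches 80% but some replicate falls short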;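 further: 0% = neutral control wells and 100% = parthenolide positive control wells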
Rtt109 Vps75: inhibitors of C. albicans Rtt109/Vps75 HAT, primary screen, biochemical, ThioGlo CoA-SH fluorescence, plate reader; purified Rtt109/Vps75, 4 h; Histone acetyltransferase RTT109 (Candida albicans (strain SC5314 / ATCC MYA-2876)), …; inhibition, % at 34.9 µM; 330,000 compounds, 0.16% hits;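 active means inhibition of at least 50% in every replicate; inconclusive means best replicate reaches 50% inhibition but some replicates fall short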
Target sequence (Q5AAJ8 whole entry, looked up): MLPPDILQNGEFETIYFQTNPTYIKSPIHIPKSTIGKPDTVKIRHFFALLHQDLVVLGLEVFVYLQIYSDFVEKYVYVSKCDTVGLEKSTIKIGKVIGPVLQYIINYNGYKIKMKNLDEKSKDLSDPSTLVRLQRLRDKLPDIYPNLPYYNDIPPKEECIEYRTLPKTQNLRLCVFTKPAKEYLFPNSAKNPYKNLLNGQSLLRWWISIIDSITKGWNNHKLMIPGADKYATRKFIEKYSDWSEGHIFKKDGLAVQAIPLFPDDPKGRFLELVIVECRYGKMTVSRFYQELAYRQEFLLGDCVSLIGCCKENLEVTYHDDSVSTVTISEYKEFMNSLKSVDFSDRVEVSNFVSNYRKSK
esBAF inh: Bmi1 luciferase reporter increase in mESCs, primary screen, esBAF inhibitor project, mouse ES cells, Bmi1 luciferase knock-in, single point; 24 h; 100% = twice the neutral-well signal; reporter increase, % at 12.5 µM; 350,000 compounds, 2% hits; in the data active means activation above about 40%; inconclusive means no clear call, values can overlap the other calls;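 further: 0% = median of the plate's neutral control wells and 100% = double that signal; a rise in the Bmi1 reporter signal indicates esBAF inhibition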
Wnt bcat act: Wnt/beta-catenin pathway activators, primary screen, cell-based, plate reader, single point | 300,000 compounds, 1.2% hits | AID 743398, 2014 | activation, % at 9.35 µM | Wnt/beta-catenin reporter cell assay, activator; in the data active means activation above about 30%, passing the limit was not always enough; inconclusive means no clear call, values can overlap the other calls;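 further: 0% = neutral control wells and 100% = positive control wells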
Active calls of the source: *; ? = inconclusive; . = no result shown.

SMILES	Statin myotox sup	MITF act	Rtt109 Vps75	esBAF inh	Wnt bcat act
O=C(Nc1ccc2c(c1)CCC2)Nc1ccccc1Cl	-2.6	68.0	-12.0	78.5*	51.5*
CN(C(=O)c1cccnc1)c1nnc(-c2cccnc2)s1	18.7	25.1	-3.6	7.9	0.2
CN(C)/C=N/C(=S)Nc1ccc(Cl)c(Cl)c1	-110.5	41.4	3.1	63.1*	9.0
CC1(C)CC(=O)C(=Cc2cn(-c3ccccc3)nc2-c2ccc(Cl)cc2)C(=O)C1	-17.6	12.6	0.4	83.4*	.
CN(C)C(=O)C[C@@H]1C[C@H]2c3cc(NS(=O)(=O)c4ccccc4)ccc3O[C@H]2[C@@H](CO)O1	-6.4	.	.	-6.5	.
COc1ccc(C#Cc2cnc3c(c2)C(=O)N([C@H](C)CO)C[C@@H](C)[C@H](CN(C)C(=O)CC2CC2)O3)cc1	0.7	.	.	-15.7	.
O=C(COC(=O)c1ccccc1-n1cnnn1)c1ccc(F)c(F)c1	16.3	-3.7	-14.6	55.7*	4.8
Cc1ccc(C(=O)CCS(=O)(=O)c2ccc(Br)cc2)cc1	6.4	13.4	-0.3	8.6	-0.9
CC(C)C(=O)Nc1ccc2c(c1)C(=O)N(C)[C@@H]1CC[C@H](CC(=O)O)O[C@@H]1CO2	11.5	.	.	-10.3	.
COc1ccc(CCNC(=O)/C=C/c2ccco2)cc1OC	9.8	.	-6.4	3.7	0.9
Cc1ccc(C2C=C(c3ccccc3OC(F)F)Nc3ncnn32)cc1 (stereo not given)	106.7*	-2.9	-423.8	6.2	.
C/C(NC(=O)c1ccccc1)=C1/C(=O)CC2C1C2(C)C (stereo not given)	0.3	?	-6.4	52.0*	0.0
CCCN(C)C[C@@H]1Oc2cc(C#Cc3ccc(F)cc3)ccc2S(=O)(=O)N([C@@H](C)CO)C[C@@H]1C	-2.8	.	.	-4.5	.
O=C(Nc1nnc(-c2ccco2)s1)c1ccccc1	17.1	19.8	0.6	-37.3	17.1
O=C(NC1=NCCS1)c1ccc(Cl)cc1	-2.7	.	9.6	43.8*	21.0
CC1C=CC(C)C(C(=O)c2ccccc2)C1C(=O)c1ccccc1 (stereo not given)	-9.9	.	.	-2.4	-4.0
O=C([C@H]1[C@H](CO)[C@H]2Cn3c(ccc(-c4ccncc4)c3=O)[C@@H]1N2Cc1cccnc1)N1CCOCC1	-9.0	.	.	-1.0	.
C/C(CC(=O)Nc1ccc2c(c1)OCCO2)=N\NC(=O)c1ccccc1F	-32.2	5.8	1.2	-5.5	0.3
O=S(=O)(/N=C(/NC(=S)Nc1ccccc1)c1ccccc1)c1ccc(Cl)cc1	-42.3	111.8*	6.9	68.4*	-0.6
CCc1ccccc1NC1Nc2cc(C)nn2S1 (stereo not given)	.	-1.1	8.9	.	-3.0
Cc1sc(NC(=O)c2cccs2)c(C(N)=O)c1C	0.0	37.6	.	88.4*	6.3
C[C@H](NC(=O)c1ccco1)C(=O)Nc1ccc(S(=O)(=O)N2CCCC2)cc1	-0.9	-0.6	54.7*	-0.2	-4.6
O=C(CNC(=S)NC(=O)C1CCCCC1)c1ccccc1	-34.9	87.0*	1.9	20.9	-0.3
O=C(CC(F)(F)F)N1C[C@H]2[C@@H](c3ccccc31)[C@@H](CO)N2CC1CCCCC1	-15.2	.	.	-10.3	.
COc1ccc(NC(=O)c2nc3ccccc3s2)cc1	.	4.6	53.6*	.	-7.9
SMILES	Statin myotox sup	MITF act	Rtt109 Vps75	esBAF inh	Wnt bcat act
CO[C@@H]1CN(C)C(=O)c2cc(NC(=O)c3ccccc3)ccc2OC[C@H](C)N(C(=O)C2CC2)C[C@H]1C	1.4	.	.	8.0	.
COc1cc(C(=O)N(CCc2ccccc2)C2=CC3CCC(C2)N3C)cc(OC)c1OC (stereo not given)	91.2*	-2.4	-15.0	0.1	.
CN(C)S(=O)(=O)c1ccc2nc(NC(=O)c3cccnc3)sc2c1	.	61.0	-21.9	.	38.0*
Cc1ccc(S(=O)(=O)N(C)C[C@@H]2Oc3cc(Br)ccc3S(=O)(=O)N([C@H](C)CO)C[C@@H]2C)cc1	14.9	.	.	-0.3	.
COc1ccc(-c2nnn(Cc3ccccc3F)n2)cc1	1.5	108.3*	-9.5	63.7*	.
Cc1ccc(C(=O)Nc2cccc(O)c2)cc1S(=O)(=O)N1CCCCCC1	-23.6	?	47.5	57.3*	20.2
COc1cccc(CNc2nc3cc(-c4ccc(C)cc4)sc3c(=O)n2C)c1OC	6.6	.	.	53.8*	0.3
COc1cc(/C=C/C(=O)NC(=O)c2ccccc2O)ccc1OC(C)=O	0.3	66.1	12.8	53.9*	-1.8
O=C(Nc1nnc([C@H]2C[C@H](O)[C@@H](CO)O2)s1)Nc1ccccc1F	5.3	.	.	38.1	-1.9
CC1CCCC(NC(=O)COC(=O)c2cc3ccccc3oc2=O)C1C (stereo not given)	4.0	64.7	-4.1	68.1*	18.2
CCSc1cc(C)nc2c(-c3ccccc3)cnn12	.	14.8	-0.2	.	-2.7
Cc1cccc(S(=O)(=O)N2CC[C@H]3[C@@H](CO)N(C)c4ccc(-c5ccccc5F)cc4[C@H]32)c1	3.6	.	.	2.4	.
COc1ccc(CCNC(=O)C2CC(c3cccc([N+](=O)[O-])c3)=NO2)cc1 (stereo not given)	6.5	75.5	0.6	70.0*	14.7
COc1ccc(/C=C/C(=O)Nc2cc(=O)n(C)c(=O)n2C)cc1	.	38.8	9.3	.	.
COc1ccc2[nH]c(=O)c(-c3nnn(-c4ccccc4)n3)cc2c1	-0.6	57.0	1.1	58.2*	9.0
CC(C)NC(=O)N[C@H]1CC[C@@H](CC(=O)N2CCCCC2)O[C@H]1CO	-11.8	.	.	-1.9	.
Cn1c2ccccc2c(=O)c2cc(C#Cc3ccc(N)cc3)ccc21	-21.1	49.1	1.5	0.8	-3.0
O=C(NCCC(=O)N1CCCCCCC1)c1ccc(Br)cc1	0.2	11.0	-7.3	10.8	-1.1
C=CCn1c(=O)c(C(=O)Nc2ccccc2C)c(O)c2ccccc21	-7.6	43.8	6.8	61.2*	6.2
C[C@@H]1CN([C@@H](C)CO)C(=O)c2cc(NS(=O)(=O)c3cccs3)ccc2O[C@@H]1CN(C)S(=O)(=O)c1cccs1	-22.9	.	.	1.6	.
O=C(C[C@H]1CC[C@@H]2[C@H](COC[C@H](O)CN2Cc2nccs2)O1)NCc1ccccc1	-3.0	.	.	2.8	.
CCNC(=O)C[C@H]1CC[C@@H](NS(=O)(=O)c2ccc(F)cc2)[C@H](CO)O1	-0.2	.	.	3.5	.
CC(=O)c1cnc2c(-c3cccc(Br)c3)cnn2c1C	3.3	94.7*	2.3	34.7	9.0
COc1ccc(NC(=O)N(C)C[C@@H]2OCCCC[C@@H](C)Oc3ccc(NS(=O)(=O)c4ccc(Cl)cc4)cc3C(=O)N([C@@H](C)CO)C[C@@H]2C)cc1	.	.	.	1.4	.
COc1cccc(NC(=O)/C=C/c2ccco2)c1	.	73.0	-16.1	.	68.3*
